# Measured values as given in the supplement of paper PMC10849652.
# Of roughly 7,900 targets only a part is listed; those with a hit were picked by preference. About 0.6% of all pairs of compound and target were hits. A number with no mark means an inactive call.
# Key:
# Experiment in all cases: log2 fold change, soluble protein after heating vs DMSO (PISA); higher = thermal stabilisation; K562 cells, 10 uM, 30 min; active = over 0.2 and 3.5 SD of the protein, either way, in both replicates (recomputed)
# [1] = compound: CN1CCN(CCOc2cc(OC3CCOCC3)c3c(Nc4c(Cl)ccc5c4OCO5)ncnc3c2)CC1 [saracatinib]
# Procedure, shortened: (§1)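 Aliquots of K562 cells (2×10^6 cells/mL) treated with 10 μM compound for 30 min were heated for 3 min over 48°C-58°C. After pooling and extraction in PBS with 0.5% NP-40 at 4°C, soluble protein from a 21,000xg, 90 min spin was quantified by TMTpro 16plex LC-MS/MS with channel sums equalised. Thermal stability is expressed against control samples, from duplicates, as a log2 fold change.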
# [2] = compound: CN1CCN(c2nc(C3=C(c4c[nH]c5ccccc45)C(=O)NC3=O)c3ccccc3n2)CC1 [sotrastaurin]
# Procedure, shortened: as §1
# [3] = compound: CN1CC[C@H](c2c(O)cc(O)c3c(=O)cc(-c4ccccc4Cl)oc23)[C@H](O)C1 [alvocidib]
# Procedure, shortened: as §1
# [4] = compound: CN1CCc2c(c3ccccc3n2Cc2ccc(C(=O)NO)cc2)C1 [Tubastatin A]
# Procedure, shortened: as §1
# [5] = compound: CNC(=O)C1=CC=CC=C1NC2=NC(=NC=C2Cl)NC3=C(C=C(C=C3)N4CCOCC4)OC
# Procedure, shortened: as §1
# [6] = compound: CNC(=O)c1ccc(Nc2ncc(C(F)(F)F)c(NCc3nccnc3N(C)S(C)(=O)=O)n2)cc1 [defactinib]
# Procedure, shortened: as §1
# [7] = compound: CNCc1ccc(-c2[nH]c3cc(F)cc4c3c2CCNC4=O)cc1 [rucaparib]
# Procedure, shortened: as §1
# [8] = compound: CNc1nc(-c2ccc3c(N)n[nH]c3c2)cc(N2C[C@@H](C(=O)NC3CCCCC3)CC[C@H]2C)n1
# Procedure, shortened: as §1
# [9] = compound: COC(=O)N[C@@H](C)CNc1nccc(-c2cn(C(C)C)nc2-c2cc(Cl)cc(NS(C)(=O)=O)c2F)n1 [encorafenib]
# Procedure, shortened: as §1
# [10] = compound: COC(=O)[C@H](CCSC)NC(=O)C1=C(C=C(C=C1)NC[C@H](CS)N)C2=CC=CC=C2
# Procedure, shortened: as §1
# [11] = compound: COC1=CC=C(C=C1)CN2C=CC3=C2C=C(C=C3)C(=O)NO
# Procedure, shortened: as §1
# [12] = compound: CON(C)C(=O)N1N=C(c2cc(F)ccc2F)S[C@@]1(CCCN)c1ccccc1 [filanesib]
# Procedure, shortened: as §1
# [13] = compound: CO[C@H]1C[C@@H]2CC[C@@H](C)[C@@](O)(O2)C(=O)C(=O)N2CCCC[C@H]2C(=O)O[C@H]([C@H](C)C[C@@H]2CC[C@H](n3cnnn3)[C@H](OC)C2)CC(=O)[C@H](C)/C=C(\C)[C@@H](O)[C@@H](OC)C(=O)[C@H](C)C[C@H](C)/C=C/C=C/C=C/1C [zotarolimus]
# Procedure, shortened: as §1
# [14] = compound: COc1cc(C(=O)O)ccc1NC(=O)[C@@H]1N[C@@H](CC(C)(C)C)[C@](C#N)(c2ccc(Cl)cc2F)[C@H]1c1cccc(Cl)c1F [idasanutlin]
# Procedure, shortened: as §1
# [15] = compound: COc1cc(Nc2ncc3c(n2)-c2ccc(Cl)cc2C(c2c(F)cccc2OC)=NC3)ccc1C(=O)O [alisertib]
# Procedure, shortened: as §1
# [16] = compound: COc1cc2nc(-c3cc(F)ccc3O)nc(N[C@@H]3CNC[C@H]3C(C)(C)O)c2cc1OC
# Procedure, shortened: as §1
# [17] = compound: COc1cc2ncnc(Nc3ccc(F)c(Cl)c3)c2cc1OCCCN1CCOCC1 [gefitinib]
# Procedure, shortened: as §1
# [18] = compound: COc1cccc2cc(-c3nc([C@H]4CC[C@H](C(=O)O)CC4)n4ncnc(N)c34)[nH]c12
# Procedure, shortened: as §1
# [19] = compound: CS(=O)(=O)CCNCc1ccc(-c2ccc3ncnc(Nc4ccc(OCc5cccc(F)c5)c(Cl)c4)c3c2)o1 [lapatinib]
# Procedure, shortened: as §1
# [20] = compound: CS(=O)(=O)N1CCN(Cc2cc3nc(-c4cccc5[nH]ncc45)nc(N4CCOCC4)c3s2)CC1 [pictilisib]
# Procedure, shortened: as §1
# Chain of UniProt Q13501 (Q13501 whole entry, looked up): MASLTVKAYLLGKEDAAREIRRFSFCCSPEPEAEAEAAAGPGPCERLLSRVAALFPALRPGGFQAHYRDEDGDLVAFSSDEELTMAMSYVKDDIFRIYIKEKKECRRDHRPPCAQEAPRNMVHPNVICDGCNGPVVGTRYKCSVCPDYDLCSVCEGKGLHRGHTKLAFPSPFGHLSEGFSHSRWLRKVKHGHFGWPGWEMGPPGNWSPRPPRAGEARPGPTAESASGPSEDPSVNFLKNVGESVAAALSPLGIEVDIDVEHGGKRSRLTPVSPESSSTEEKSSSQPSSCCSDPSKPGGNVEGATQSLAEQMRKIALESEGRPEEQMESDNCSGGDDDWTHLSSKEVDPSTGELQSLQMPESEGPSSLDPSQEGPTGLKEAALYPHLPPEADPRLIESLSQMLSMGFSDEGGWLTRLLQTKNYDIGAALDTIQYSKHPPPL
# Chain of UniProt Q13247 (Q13247 whole entry, looked up): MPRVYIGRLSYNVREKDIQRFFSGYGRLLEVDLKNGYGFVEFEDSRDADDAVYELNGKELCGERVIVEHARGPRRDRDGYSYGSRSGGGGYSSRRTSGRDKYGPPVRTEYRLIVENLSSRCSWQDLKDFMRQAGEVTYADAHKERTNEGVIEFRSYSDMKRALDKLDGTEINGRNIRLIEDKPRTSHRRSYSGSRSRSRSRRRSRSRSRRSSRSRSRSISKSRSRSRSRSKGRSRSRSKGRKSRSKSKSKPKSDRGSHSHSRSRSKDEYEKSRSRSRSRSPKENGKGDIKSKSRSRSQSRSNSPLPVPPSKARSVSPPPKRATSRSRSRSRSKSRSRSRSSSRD
# Chain of UniProt O00193 (O00193 whole entry, looked up): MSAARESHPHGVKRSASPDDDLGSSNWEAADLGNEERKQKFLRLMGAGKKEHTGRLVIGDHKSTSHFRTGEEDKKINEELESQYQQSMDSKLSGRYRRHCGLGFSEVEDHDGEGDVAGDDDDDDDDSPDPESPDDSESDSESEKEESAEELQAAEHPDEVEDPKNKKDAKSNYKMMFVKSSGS
# Chain of UniProt P78382 (P78382 whole entry, looked up): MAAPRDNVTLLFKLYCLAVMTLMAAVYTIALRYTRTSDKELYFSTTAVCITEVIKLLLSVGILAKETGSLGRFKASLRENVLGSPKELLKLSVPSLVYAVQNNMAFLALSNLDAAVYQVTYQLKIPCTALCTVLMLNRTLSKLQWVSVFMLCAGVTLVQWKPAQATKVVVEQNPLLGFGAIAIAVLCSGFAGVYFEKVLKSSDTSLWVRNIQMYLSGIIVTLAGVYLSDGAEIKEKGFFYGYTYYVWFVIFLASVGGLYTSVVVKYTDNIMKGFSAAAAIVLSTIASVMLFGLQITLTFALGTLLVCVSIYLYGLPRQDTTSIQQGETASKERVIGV
# Chain of UniProt Q8WVK2 (Q8WVK2 whole entry, looked up): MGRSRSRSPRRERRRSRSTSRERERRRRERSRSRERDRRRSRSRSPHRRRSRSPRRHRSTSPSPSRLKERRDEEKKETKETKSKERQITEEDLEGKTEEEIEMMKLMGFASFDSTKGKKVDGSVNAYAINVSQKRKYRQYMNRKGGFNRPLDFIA
# Chain of UniProt O95149 (O95149 whole entry, looked up): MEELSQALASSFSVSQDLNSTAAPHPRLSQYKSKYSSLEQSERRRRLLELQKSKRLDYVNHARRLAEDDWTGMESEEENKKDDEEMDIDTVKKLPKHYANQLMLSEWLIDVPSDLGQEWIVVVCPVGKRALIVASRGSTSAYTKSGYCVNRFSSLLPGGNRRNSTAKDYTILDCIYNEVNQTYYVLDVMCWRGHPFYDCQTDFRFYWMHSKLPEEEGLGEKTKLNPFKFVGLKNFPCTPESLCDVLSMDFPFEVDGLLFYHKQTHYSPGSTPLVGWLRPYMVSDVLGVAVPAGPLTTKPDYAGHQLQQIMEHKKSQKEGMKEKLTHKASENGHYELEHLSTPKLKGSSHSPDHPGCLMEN
# Chain of UniProt Q9BZD2 (Q9BZD2 whole entry, looked up): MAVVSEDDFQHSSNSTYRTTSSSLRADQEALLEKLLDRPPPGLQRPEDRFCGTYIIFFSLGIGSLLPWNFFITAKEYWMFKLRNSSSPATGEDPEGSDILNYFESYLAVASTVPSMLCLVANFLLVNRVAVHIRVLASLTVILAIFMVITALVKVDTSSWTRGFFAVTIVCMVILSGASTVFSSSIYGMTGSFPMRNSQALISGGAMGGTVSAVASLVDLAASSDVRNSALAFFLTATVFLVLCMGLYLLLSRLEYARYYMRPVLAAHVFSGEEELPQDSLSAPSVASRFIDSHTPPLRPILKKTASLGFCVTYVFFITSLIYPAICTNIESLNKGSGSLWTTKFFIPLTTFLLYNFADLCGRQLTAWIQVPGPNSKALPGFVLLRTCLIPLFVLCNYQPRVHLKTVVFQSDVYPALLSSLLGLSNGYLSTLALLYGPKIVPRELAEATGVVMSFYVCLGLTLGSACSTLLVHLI
# Chain of UniProt Q16629 (Q16629 whole entry, looked up): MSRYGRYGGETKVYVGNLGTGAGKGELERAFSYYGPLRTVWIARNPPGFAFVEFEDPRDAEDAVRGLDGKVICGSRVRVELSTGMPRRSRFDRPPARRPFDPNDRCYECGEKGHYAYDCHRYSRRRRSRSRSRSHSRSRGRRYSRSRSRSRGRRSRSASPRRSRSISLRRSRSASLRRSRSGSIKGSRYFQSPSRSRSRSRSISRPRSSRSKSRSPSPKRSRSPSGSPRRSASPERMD
# Chain of UniProt Q92536 (Q92536 whole entry, looked up): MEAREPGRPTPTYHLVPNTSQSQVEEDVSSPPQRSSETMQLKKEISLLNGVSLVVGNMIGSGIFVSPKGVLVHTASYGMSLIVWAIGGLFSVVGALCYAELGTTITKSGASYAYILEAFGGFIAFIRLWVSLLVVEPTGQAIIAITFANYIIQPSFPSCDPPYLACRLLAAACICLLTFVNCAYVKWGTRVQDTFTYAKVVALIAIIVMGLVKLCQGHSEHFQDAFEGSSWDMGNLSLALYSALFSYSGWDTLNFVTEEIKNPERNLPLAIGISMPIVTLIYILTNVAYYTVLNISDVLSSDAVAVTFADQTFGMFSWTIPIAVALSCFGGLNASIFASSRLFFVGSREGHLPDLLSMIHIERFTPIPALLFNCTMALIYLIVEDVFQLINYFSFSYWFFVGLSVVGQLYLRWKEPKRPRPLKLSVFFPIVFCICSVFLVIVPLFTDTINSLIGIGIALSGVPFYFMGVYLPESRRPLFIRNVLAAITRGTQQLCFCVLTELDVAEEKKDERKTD
# Chain of UniProt P35270 (P35270 whole entry, looked up): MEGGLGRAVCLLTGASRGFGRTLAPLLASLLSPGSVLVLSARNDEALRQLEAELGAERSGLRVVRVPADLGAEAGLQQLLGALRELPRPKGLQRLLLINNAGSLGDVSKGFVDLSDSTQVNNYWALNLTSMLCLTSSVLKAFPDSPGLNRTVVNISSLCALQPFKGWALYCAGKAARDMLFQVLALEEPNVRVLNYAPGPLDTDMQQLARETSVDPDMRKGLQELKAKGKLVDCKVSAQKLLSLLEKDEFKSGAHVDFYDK
# Chain of UniProt Q8WUH2 (Q8WUH2 whole entry, looked up): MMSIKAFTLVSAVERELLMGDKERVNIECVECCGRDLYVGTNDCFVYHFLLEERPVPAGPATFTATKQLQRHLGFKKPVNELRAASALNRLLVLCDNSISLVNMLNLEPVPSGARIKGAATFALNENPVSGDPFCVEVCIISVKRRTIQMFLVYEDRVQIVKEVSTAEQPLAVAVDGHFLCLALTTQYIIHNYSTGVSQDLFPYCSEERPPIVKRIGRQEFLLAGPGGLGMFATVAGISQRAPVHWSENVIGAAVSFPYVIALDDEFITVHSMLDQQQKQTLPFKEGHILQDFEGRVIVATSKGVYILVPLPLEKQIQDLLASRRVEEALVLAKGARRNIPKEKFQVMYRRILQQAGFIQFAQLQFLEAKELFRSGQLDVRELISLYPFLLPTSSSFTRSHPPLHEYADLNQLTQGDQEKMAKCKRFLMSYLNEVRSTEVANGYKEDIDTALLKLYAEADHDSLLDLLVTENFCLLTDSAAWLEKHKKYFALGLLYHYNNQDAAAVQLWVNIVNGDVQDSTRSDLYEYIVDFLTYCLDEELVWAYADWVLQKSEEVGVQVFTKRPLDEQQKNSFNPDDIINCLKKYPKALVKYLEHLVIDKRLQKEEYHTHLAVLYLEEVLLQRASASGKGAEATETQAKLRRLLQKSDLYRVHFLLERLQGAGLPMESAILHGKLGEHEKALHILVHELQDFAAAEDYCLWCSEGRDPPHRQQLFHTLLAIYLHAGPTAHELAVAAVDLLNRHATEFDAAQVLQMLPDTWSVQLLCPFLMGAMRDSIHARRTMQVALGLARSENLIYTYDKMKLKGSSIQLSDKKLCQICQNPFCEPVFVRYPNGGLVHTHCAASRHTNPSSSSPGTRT
# Chain of UniProt O60749 (O60749 whole entry, looked up): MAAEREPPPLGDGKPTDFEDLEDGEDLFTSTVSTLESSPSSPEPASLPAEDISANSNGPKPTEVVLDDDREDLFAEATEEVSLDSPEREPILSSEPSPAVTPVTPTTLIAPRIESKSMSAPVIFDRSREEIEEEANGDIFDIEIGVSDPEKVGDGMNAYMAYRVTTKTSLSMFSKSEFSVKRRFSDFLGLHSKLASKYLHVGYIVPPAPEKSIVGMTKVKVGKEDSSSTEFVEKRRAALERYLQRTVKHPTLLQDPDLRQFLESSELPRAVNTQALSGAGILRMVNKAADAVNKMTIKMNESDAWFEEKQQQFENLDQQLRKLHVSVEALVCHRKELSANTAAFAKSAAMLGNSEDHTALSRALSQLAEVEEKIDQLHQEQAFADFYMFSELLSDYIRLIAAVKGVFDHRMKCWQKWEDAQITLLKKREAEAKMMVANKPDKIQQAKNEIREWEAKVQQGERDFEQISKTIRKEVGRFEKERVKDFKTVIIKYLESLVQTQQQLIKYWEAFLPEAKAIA
Target,log2 fold change [1],log2 fold change [2],log2 fold change [3],log2 fold change [4],log2 fold change [5],log2 fold change [6],log2 fold change [7],log2 fold change [8],log2 fold change [9],log2 fold change [10],log2 fold change [11],log2 fold change [12],log2 fold change [13],log2 fold change [14],log2 fold change [15],log2 fold change [16],log2 fold change [17],log2 fold change [18],log2 fold change [19],log2 fold change [20]
SPG11 (UniProt Q96JI7),-0.281,0.055,0.28,0.012,-0.156,0.151,0.046,0.119,-0.094,0.069,-0.232,0.158,-0.415,-0.118,0.388,0.14,-0.032,0.331,-0.167,0.401
ST3GAL2 (UniProt Q16842),-0.103,0.036,-0.017,0.107,0.129,-0.02,0.093,0.138,0.06,-0.136,0.087,0.124,0.092,0.075,-0.134,0.1,0.187,-0.043,0.17,0.102
SNRNP27 (UniProt Q8WVK2),-0.071,0.048,0.062,-0.023,-0.036,0.015,0.049,-0.09,-0.061,0.097,-0.075,0.03,-0.156,0.121,-0.003,-0.015,-0.011,0.135,0.005,-0.009
SQSTM1 (UniProt Q13501),-0.038,-0.073,-0.149,-0.022,-0.024,-0.074,-0.021,-0.048,0.012,0.051,0.047,0.011,-0.167,0.072,-0.016,-0.136,-0.022,0.058,-0.012,-0.112
SNX2 (UniProt O60749),0.006,0.002,-0.089,0.004,-0.114,-0.068,-0.004,0.024,0,-0.029,0.011,-0.156,0.037,0,0.013,-0.101,-0.105,0.029,0.001,-0.104
SMAP (UniProt O00193),-0.035,0.016,-0.015,0.016,-0.069,-0.001,-0.064,0.009,-0.054,0.013,-0.046,-0.154,-0.018,0.005,-0.01,0.02,0.033,0.051,-0.013,-0.016
SRSF7 (UniProt Q16629),-0.014,0.12,0.291,0.006,-0.226,0.168,0.3,-0.04,0.038,0.042,-0.089,0.422,-0.015,0.327,-0.114,-0.047,0.084,0.013,0.1,-0.003
SLC29A3 (UniProt Q9BZD2),0.089,0.056,0.045,0.092,0.105,0.013,-0.083,-0.018,-0.05,0.055,0.009,-0.258,-0.015,-0.113,0,-0.08,-0.08,0.019,-0.118,–
SRSF6 (UniProt Q13247),0.032,0.031,0.054,0.092,-0.331,0.032,0.227,-0.113,0.096,0.018,-0.209,0.218,-0.118,0.375,-0.105,-0.134,0.033,-0.032,0.163,-0.473
SNX6 (UniProt Q9UNH7),-0.018,0.026,-0.112,-0.051,-0.125,-0.054,-0.016,0.041,0.042,-0.009,-0.036,-0.187,0.02,-0.01,-0.035,-0.109,-0.123,0.004,-0.055,-0.252
SNUPN (UniProt O95149),0.052,-0.069,-0.061,-0.036,-0.019,-0.056,-0.027,-0.04,0.021,0.028,0.001,-0.09,-0.007,0.05,-0.013,-0.05,0.014,0.005,0.019,-0.021
SPR (UniProt P35270),0.318,0.052,0.064,-0.014,-0.053,0.237,0.043,0.026,-0.065,-0.021,0.794 (active),-0.087,0,-0.225,-0.051,-0.039,-0.008,0.021,-0.031,0.681 (active)
TGFBRAP1 (UniProt Q8WUH2),-0.124,0.048,-0.008,0.134,0.047,-0.061,0.097,-0.051,0.076,-0.109,0.092,-0.006,-0.031,-0.137,0.046,0.092,0.047,-0.103,-0.098,-0.136
SLC7A6 (UniProt Q92536),0.018,0.022,-0.096,0,-0.16,-0.056,-0.034,0.027,0.002,-0.047,-0.236 (active),0.009,-0.001,-0.02,-0.069,0.028,0.073,0.048,0.033,0.048
SLC35A1 (UniProt P78382),0.038,0.015,0.006,-0.038,-0.016,-0.198,0.048,-0.112,0.043,-0.211,0.048,-0.021,-0.138,-0.051,-0.063,-0.097,0.06,0.06,-0.028,–
SPAG9 (UniProt O60271),0.014,-0.037,-0.047,0.003,0.02,-0.044,0.049,0.034,0.023,-0.011,0.005,-0.041,-0.011,0,-0.034,-0.034,-0.01,-0.031,-0.026,0.041
